Measurements taken from PubChem BioAssay (EPA / NIEHS).
Inconclusive results are not listed. The source holds several records for some structures; these can differ, active in one and inactive in another. Calls of active or inactive are those of the source. The calls were made as follows, unless noted: active = hit-call score of the fitted dose curve at least 0.9, where 1 is the maximum; inactive = score below 0.9.

test system: not listed separately; assay: STM_H9_OrnCyssISnorm_ratio: Stemina devTOX quickPredict H9 human embryonic stem cell (hESC)-based Assay for Ornithine (ORN):Cystine (CYSS) Ratio (AID 2283714; active = hit-call score of the fitted dose curve at least 0.9, where 1 is the maximum)
How it was run: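 Steps: H9 hESCs in pluripotent state dosed 72h, medium plus compound renewed every 24h; conditioned medium from the final 24h deproteinized in 40% acetonitrile; ORN and CYSS quantified by UPLC-HRMS with C13 spike-ins; ratio relative to vehicle.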

Structure (SMILES) | AC50 | outcome
O=C1CCCCCCCCCCCC(=O)OCCO1 | 13.2 µM (active) | 
CCOC(=O)C=Cc1ccccc1 | 24.8 µM (active) | 
CC(=O)C1=C(C)[C@@H]2C[C@@]3(C1)[C@H](C)CC[C@H]3C2(C)C |  | inactive
CCCCN(CCO)CCO |  | inactive

read-out: not listed separately; assay: CEETOX_H295R_MTT_cell_viability: Viability Assessment in the CeeTox HT-H295R MTT Assay (AID 2283718);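 as to AC50: curve fitted both ways so AC50 may mark viability loss or gain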
How it was run: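 MTT reduction (0.5 mg/ml, 4 h at 37 C; absorbance at 570 and 650 nm) gave viability as background-corrected percent change versus controls. H295R cells had 48 h forskolin (10 uM) prestimulation, then 48 h chemical exposure at 0.1% DMSO.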

Structure (SMILES) | outcome | AC50
CC=CC(=O)C1=C(C)C=CCC1(C)C | inactive | 
OCC=Cc1ccccc1 | inactive | 
CCCCCC1C(=O)CCC1CC(=O)OC (stereo not drawn) | inactive | 
COC(=O)C(C)Oc1ccc(Oc2ncc(C(F)(F)F)cc2Cl)cc1 (stereo not drawn) | inactive | 
COc1cc(OC)c2ccc(=O)oc2c1 | inactive | 
c1ccc(OCCOc2ccccc2)cc1 | inactive | 
OCCCO | inactive | 
CCCCCC(=O)O[C@]1(C(C)=O)CC[C@H]2[C@@H]3CCC4=CC(=O)CC[C@]4(C)[C@H]3CC[C@@]21C |  | 13.4 µM (active)
CC(=O)c1ccc2ccccc2c1 | inactive | 
CCCCCCCCCCCCN1CCOCC1 | inactive | 
CC(=O)C1=C(C)[C@@H]2C[C@@]3(C1)[C@H](C)CC[C@H]3C2(C)C |  | 50 µM (active)
CCCCCCCCCCOC(=O)c1ccccc1C(=O)OCCCCCCCC | inactive | 
COC(=O)c1cccc(C(=O)OC)c1 | inactive | 
COc1ccc2[nH]cc(CCNC(C)=O)c2c1 | inactive | 
CC(=N[Si](C)(C)C)O[Si](C)(C)C | inactive | 
c1coc(CNc2ncnc3nc[nH]c23)c1 | inactive | 
O=C(OCc1ccccc1)c1ccccc1O | inactive | 

target: Luciferin 4-monooxygenase (Photinus pyralis) (UniProt P08659); assay: CCTE_Simmons_QuantiLum_inhib_2: CCTE's Firefly Luciferase Inhibition Assay, Simmons Lab (AID 2283767; active = hit-call score of the fitted dose curve at least 0.9, where 1 is the maximum;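 as to AC50: potency for inhibitors that lower luciferase luminescence relative to DMSO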)
Sequence (P08659 whole entry, looked up): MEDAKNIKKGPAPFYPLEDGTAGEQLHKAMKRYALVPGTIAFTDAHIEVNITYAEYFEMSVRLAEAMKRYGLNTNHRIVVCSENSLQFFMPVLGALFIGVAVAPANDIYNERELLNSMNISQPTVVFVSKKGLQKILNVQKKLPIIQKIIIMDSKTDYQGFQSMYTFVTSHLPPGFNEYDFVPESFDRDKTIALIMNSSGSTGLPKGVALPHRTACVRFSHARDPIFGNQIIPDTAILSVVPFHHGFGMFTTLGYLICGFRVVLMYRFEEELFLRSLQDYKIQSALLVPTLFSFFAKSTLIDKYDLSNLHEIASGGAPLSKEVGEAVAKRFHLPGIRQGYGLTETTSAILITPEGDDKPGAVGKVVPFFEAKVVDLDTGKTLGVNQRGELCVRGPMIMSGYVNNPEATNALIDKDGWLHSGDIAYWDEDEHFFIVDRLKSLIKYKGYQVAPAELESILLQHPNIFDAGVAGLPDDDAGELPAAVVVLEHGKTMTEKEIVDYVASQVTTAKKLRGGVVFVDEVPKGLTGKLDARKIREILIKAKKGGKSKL
How it was run: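 Cell-free recombinant firefly luciferase (5 ng/well) in 200mM potassium phosphate with 1 mg/ml BSA, 30 min at 37C with 8 concentrations from 5 nM to 87.5 uM [final], 0.5% DMSO. Luminescence read after D-luciferin (150uM)/dATP (147uM) reagent injection, pH 7.8; triplicates.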

Structure (SMILES) | outcome | AC50
CN(C)C(=O)Nc1ccccc1 | inactive | 
O=Cc1ccccc1O | inactive | 
O=C(O)C1=NN(c2ccc(S(=O)(=O)O)cc2)C(=O)C1 | inactive | 
O=c1cc[nH]cc1 | inactive | 
CC1=CCC(=C(C)C)CC1 | inactive | 
c1ccc2scnc2c1 | inactive | 31.7 µM (active)
